Results on 29 molecules are retold here after PubChem BioAssay AID504545 (Broad Institute, 2011).

Entries with a potency or affinity are not part of this list. Inconclusive results are not listed. Active and inactive are the calls of the source. The rule behind the calls is not given here.

The target of the assay is Cyclin-dependent kinase 5 activator 1 (Homo sapiens) + Cyclin-dependent kinase 5 (Homo sapiens) (UniProt Q15078+Q00535). Briefly: blockade of human CDK5 activity – biochemical, cherry-picked samples, set 2, dose response (AID 504545). The note with it: CDK5/p35 kinase activity, biochemical plate reader; series mostly up to 30 µM.
Cyclin-dependent kinase 5 activator 1 (Homo sapiens) + Cyclin-dependent kinase 5 (Homo sapiens), sequence (Q00535 whole entry, looked up): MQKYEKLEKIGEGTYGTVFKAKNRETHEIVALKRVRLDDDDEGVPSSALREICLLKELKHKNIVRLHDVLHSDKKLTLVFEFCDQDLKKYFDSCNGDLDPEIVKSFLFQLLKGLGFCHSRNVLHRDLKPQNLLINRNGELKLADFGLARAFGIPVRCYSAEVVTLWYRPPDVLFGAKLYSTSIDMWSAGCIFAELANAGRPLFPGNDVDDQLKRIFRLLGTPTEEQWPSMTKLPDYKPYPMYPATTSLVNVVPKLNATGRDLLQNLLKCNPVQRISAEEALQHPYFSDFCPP
Cyclin-dependent kinase 5 activator 1 (Homo sapiens) + Cyclin-dependent kinase 5 (Homo sapiens), sequence (Q15078 whole entry, looked up): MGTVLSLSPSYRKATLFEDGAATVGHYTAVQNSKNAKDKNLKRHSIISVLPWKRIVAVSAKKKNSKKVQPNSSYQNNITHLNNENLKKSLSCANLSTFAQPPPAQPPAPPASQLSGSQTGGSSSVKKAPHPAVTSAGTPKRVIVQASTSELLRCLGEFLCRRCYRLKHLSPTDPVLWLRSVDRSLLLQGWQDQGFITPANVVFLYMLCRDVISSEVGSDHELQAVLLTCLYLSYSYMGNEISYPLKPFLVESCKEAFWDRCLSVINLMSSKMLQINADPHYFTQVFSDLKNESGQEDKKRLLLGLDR
Take `COc1ccc2oc(C(=O)NCCC(C)C)c(C)c2c1`: the result was inactive.

On to `Oc1ccc(C=NNc2ccccn2)c(O)c1`, for which the result was inactive.

Consider `Clc1ccc(N/N=C/c2ccncc2)cc1Cl`, for which the result was inactive.

In the case of `Cc1nn(-c2ccccn2)c2c1C(=O)CC(C)(C)C2Br` (centres undefined), the result was inactive.

Turning to `CCNc1nc(Nc2ccc(C)c(Cl)c2)c2cnn(C)c2n1`, the result was inactive.

With `Clc1cccc(Cl)c1/C=N/Nc1c(Cl)cncc1Cl`, the result was inactive.

As for `O=C(O)CCC(=O)NCCn1c(-c2ccccc2)csc1=Nc1ccccc1`, the result was inactive.

With `Cc1cccc(/N=C/c2c(O)ccc3oc4c(c23)CCCC4)n1`, the outcome was inactive.

As to `Clc1cnc(N/N=C/c2ccncc2)c(Cl)c1`, the outcome was inactive.

On to `COc1cccc(OC)c1C(=O)N1CCN(c2ccccn2)CC1`, for which the result was inactive.

With `Cc1nc(Nc2ccccc2)sc1C(=O)c1ccc(F)cc1`, the outcome was inactive.

Turning to `Cc1ccc2nc(NCc3ccccc3)c(C#N)cc2c1`, the result was inactive.

`O=C(c1ccc(F)cc1)c1cnc(Nc2ccccc2)s1`: the result was inactive.

Regarding `S=C(c1ccc(OCc2ccccc2)cc1)N1CCCC1`, the result was inactive.

As to `Oc1cccc(C=NNc2ccccn2)c1`, the outcome was inactive.

On to `O=C(c1ccc2c(c1)OCO2)N1CCN(c2ccccn2)CC1`, for which the outcome was inactive.

For the molecule `CCOc1cc(C(=O)N2CCN(c3ccccn3)CC2)cc(OCC)c1OCC`, the outcome was inactive.

`CC(=O)[C@H]1CC[C@H]2[C@@H]3CC=C4C[C@@H](OS(=O)(=O)O)CC[C@]4(C)[C@H]3CC[C@]12C`: the result was inactive.

For the molecule `Cc1ccc(C(=O)O/N=C(\N)c2ccccn2)cc1C`, the outcome was inactive.

With `Oc1ccc(/C=N/Nc2cccc(Cl)n2)c(O)c1`, the outcome was inactive.

Regarding `CC(C)=CCNc1ncnc2c1c(C#N)cn2C1OC(CO)C(O)C1O` (centres undefined), the result was inactive.

Turning to `Cc1ccc(Nc2nc(NCCO)nc3c2cnn3C)cc1Cl`, the outcome was inactive.

For `COc1ccc2nc(C)cc(Nc3ccc(C)cc3)c2c1`, the result was inactive.

For the molecule `Cc1ccc2[nH]c(C(F)(F)F)cc(=O)c2c1`, the outcome was inactive.

Turning to `Cc1ccc2nc(Cl)c(C#N)cc2c1`, the result was inactive.

Take `CCc1cc(C(=O)c2ccc(OC)cc2)c(N)s1`: the outcome was inactive.

As to `CC(C)n1cnc2c(NCc3ccc(S(N)(=O)=O)cc3)nc(NCc3ccc(S(N)(=O)=O)cc3)nc21`, the outcome was inactive.

On to `NC(=S)N/N=C/c1c(O)c(Br)cc2oc3c(c12)CCCC3`, for which the result was inactive.

With `O=C(NNC(=O)c1ccccn1)c1ccc(OC(F)F)cc1`, the outcome was inactive.
